In PubChem BioAssay:
Calls of active or inactive are those of the source.

Tests used:
[1] = small molecules captured by biotinylated probe aFSTL3 – biochemical, small-molecule microarray, fluorescence 635/667, stem cell growth factor project, primary screen (AID 1064); conditions: higher = more signal;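 note: measures binding of the biotinylated anti-FSTL3 antibody to printed compounds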
[2] = binders from COS7 lysate, DM2A8 probe, primary screen, torsin A project, cell lysate, small-molecule microarray, fluorescence 635/667 (AID 1065); conditions: higher = more signal, COS7 lysate expressing mutant human TOR1A
[3] = small molecules captured by biotinylated probe aFGF2 – biochemical, small-molecule microarray, fluorescence 635/667, stem cell growth factor project, primary screen (AID 1067); conditions: higher = more signal;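 note: measures binding of biotinylated aFGF2 protein to printed compounds on slides; z-score merges feature fluorescence and signal-to-noise across triplicate slides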
[4] = small molecules captured by biotinylated probe aFGF10 – biochemical, small-molecule microarray, fluorescence 635/667, stem cell growth factor project, primary screen (AID 1071); conditions: higher = more signal;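 note: score merges 667 nm spot intensity and signal to noise from triplicate slides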
[5] = target: Neurogenic locus notch homolog protein 2 (Homo sapiens) (UniProt Q04721); assay: small molecules binding Notch2 protein – biochemical, small-molecule microarray, 635 nm fluorescence, stem cell growth factors, primary screen (AID 1073); conditions: higher = more signal
[6] = target: Pro-neuregulin-1, membrane-bound isoform (Homo sapiens) (UniProt Q02297); assay: small molecules binding neuregulin-1 protein – biochemical, small-molecule microarray, fluorescence 635/667, psychiatric disease protein project, primary screen (AID 1075); conditions: NRG1 binding, 635 nm fluorescence, higher = more signal;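 note: score combines 667 nm spot fluorescence with signal to noise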
[7] = tested on: Neuregulin-1 EGF-like domain; assay: small molecules binding NRG1 EGF domain – biochemical, small-molecule microarray, 635 nm fluorescence, primary screen (AID 1081); conditions: higher = more signal;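 note: binding of the protein to compounds printed on small-molecule microarray slides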
[8] = FRG1 expression reporter modulators in myotubes – cell-based, C2C12 myotubes, firefly/Renilla luciferase, luminescence, FRG1 inhibition for FSHD, primary screen (AID 1084); conditions: FRG1 promoter luciferase, higher = more signal, called active from +8 up or from −8 down
[9] = small molecules captured by biotinylated probe aFST – biochemical, small-molecule microarray, fluorescence 635/667, stem cell growth factor project, primary screen (AID 1086); conditions: higher = more signal;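 note: score merges 667 nm fluorescence with signal-to-noise of each printed compound spot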
[10] = binders of probe aHhip on microarray, primary screen, stem cell growth factor project, biochemical, small-molecule microarray, fluorescence 635/667 (AID 1087); conditions: higher = more signal;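 note: score merges spot fluorescence at 667nm with spot signal to noise ratio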

Chain of Neurogenic locus notch homolog protein 2 (Homo sapiens) (Q04721 whole entry, looked up, canonical isoform): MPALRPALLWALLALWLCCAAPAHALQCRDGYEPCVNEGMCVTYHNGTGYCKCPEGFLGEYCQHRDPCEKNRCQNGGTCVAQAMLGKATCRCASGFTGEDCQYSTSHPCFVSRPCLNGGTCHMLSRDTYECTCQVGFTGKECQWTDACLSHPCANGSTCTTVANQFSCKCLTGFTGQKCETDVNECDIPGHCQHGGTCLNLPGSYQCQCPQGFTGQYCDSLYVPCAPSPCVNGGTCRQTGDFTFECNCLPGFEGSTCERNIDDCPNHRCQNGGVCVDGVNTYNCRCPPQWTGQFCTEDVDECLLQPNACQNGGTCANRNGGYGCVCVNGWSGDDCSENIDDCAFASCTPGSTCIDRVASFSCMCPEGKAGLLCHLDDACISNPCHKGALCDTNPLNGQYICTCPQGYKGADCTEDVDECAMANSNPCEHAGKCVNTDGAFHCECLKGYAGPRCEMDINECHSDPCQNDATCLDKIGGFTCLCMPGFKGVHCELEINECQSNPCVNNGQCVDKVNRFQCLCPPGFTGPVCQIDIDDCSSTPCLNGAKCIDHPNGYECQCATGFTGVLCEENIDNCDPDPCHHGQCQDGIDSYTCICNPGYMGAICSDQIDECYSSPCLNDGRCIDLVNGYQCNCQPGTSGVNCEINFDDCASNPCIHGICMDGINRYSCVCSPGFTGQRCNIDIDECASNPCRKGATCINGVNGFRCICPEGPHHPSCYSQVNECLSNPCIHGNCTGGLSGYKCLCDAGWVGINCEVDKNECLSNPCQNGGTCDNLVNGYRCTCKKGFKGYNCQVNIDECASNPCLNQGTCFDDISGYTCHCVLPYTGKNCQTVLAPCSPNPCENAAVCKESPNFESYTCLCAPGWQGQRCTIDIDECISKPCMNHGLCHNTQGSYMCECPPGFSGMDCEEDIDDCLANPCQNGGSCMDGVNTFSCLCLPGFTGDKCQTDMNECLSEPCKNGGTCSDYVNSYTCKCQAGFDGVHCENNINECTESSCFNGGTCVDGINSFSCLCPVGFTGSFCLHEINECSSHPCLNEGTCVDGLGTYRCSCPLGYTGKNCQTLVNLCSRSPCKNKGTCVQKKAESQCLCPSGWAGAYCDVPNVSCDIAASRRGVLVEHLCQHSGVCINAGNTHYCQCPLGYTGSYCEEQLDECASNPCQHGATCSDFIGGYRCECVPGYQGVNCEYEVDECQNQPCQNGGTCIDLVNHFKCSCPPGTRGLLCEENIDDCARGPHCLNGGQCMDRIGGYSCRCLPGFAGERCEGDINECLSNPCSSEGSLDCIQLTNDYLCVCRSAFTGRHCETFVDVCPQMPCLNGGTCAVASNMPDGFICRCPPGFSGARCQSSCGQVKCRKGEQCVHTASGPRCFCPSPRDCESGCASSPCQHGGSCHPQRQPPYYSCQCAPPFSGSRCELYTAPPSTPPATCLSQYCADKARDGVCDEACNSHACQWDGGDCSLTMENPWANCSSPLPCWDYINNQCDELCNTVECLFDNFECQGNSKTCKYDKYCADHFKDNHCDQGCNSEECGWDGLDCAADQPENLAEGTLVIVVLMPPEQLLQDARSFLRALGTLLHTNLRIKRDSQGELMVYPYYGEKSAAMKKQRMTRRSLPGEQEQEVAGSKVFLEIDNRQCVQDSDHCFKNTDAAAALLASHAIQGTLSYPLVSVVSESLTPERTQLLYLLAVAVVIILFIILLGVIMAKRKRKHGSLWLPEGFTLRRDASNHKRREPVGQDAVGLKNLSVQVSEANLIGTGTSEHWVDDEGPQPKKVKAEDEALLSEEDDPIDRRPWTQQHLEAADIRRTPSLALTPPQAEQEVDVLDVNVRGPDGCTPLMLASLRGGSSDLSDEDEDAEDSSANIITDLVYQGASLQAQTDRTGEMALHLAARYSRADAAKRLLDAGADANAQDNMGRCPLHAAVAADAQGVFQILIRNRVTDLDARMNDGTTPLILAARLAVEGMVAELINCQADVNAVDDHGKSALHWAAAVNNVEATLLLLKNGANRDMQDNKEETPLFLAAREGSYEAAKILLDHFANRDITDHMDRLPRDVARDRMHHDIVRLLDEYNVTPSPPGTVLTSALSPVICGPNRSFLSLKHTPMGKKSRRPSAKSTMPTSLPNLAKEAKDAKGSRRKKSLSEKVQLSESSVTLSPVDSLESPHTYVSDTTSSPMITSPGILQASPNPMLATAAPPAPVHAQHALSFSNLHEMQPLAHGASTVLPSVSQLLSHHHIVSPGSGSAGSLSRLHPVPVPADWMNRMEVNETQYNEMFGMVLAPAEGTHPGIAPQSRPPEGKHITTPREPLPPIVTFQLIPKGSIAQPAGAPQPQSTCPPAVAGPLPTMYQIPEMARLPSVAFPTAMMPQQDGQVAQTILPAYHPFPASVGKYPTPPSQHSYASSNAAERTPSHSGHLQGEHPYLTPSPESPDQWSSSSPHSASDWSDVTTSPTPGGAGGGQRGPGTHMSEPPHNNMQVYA
Chain of Pro-neuregulin-1, membrane-bound isoform (Homo sapiens) (Q02297 whole entry, looked up, the tested form may be a part, canonical isoform): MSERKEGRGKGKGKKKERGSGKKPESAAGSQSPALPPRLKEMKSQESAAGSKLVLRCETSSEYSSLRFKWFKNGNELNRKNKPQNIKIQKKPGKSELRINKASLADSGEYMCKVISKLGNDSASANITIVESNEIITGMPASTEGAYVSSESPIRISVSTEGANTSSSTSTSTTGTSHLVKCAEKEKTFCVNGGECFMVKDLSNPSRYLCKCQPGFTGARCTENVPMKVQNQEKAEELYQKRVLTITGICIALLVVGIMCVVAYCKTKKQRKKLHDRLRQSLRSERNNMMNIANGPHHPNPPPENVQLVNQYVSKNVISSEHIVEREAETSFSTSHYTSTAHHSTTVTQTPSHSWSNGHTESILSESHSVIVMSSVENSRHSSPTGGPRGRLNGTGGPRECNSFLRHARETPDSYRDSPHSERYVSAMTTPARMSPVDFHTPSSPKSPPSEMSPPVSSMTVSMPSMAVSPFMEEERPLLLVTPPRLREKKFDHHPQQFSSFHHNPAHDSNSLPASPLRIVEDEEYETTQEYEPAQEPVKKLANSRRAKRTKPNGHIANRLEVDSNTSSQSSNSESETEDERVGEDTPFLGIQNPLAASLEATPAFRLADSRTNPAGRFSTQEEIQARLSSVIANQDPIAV

Row | Compound | composite z-score [1] | composite z-score [2] | composite z-score [3] | composite z-score [4] | composite z-score [5] | composite z-score [6] | composite z-score [7] | z-score [8] | composite z-score [9] | composite z-score [10]
1 | O=C1C[C@@](C(=O)NCCN2CCOCC2)(c2ccc([N+](=O)[O-])cc2)[C@@H](c2ccc(CO)cc2)N1C1CCCCC1 | 0.224 | 0.657 | 0.11 | 0.26 | 0.576 | 0.548 | 1.25 | 0.292 (inactive) | 0.133 | 0.0053
2 | COc1cc(CO)cc(I)c1O[C@H]1C=C(C(=O)NCCO)C[C@@H](N(CC2CCCCC2)C(=O)c2cc3ccccc3oc2=O)[C@@H]1O | -0.336 | -0.0516 | -0.0513 | 0.233 | 0.363 | 0.0577 | 0.377 | -1.48 (inactive) | -0.52 | 0.0722
3 | COCCOC(=O)N1C(=O)[C@@]2(c3cc(C#CCCO)ccc31)[C@H](c1ccc(O)cc1)N1[C@H](c3ccccc3)[C@H](c3ccccc3)OC(=O)[C@H]1[C@@H]2C(=O)Nc1nc2ccccc2s1 | -0.243 | 0.184 | 0.0644 | 0.892 | 1.25 | 0.227 | 1.15 | -0.205 (inactive) | 0.293 | -0.16
4 | Cc1ccc(N2C(=O)c3ccccc3[C@](C)(C(=O)NCC(C)C)[C@@H]2c2ccc(CO)cc2)nc1 | 0.572 | -0.48 | 0.0988 | -0.662 | -1.02 | -1.05 | 1.4 | 0.613 (inactive) | -0.542 | 0.74
5 | Cc1ccc(S[C@]2(C(=O)NCCCN(C)C)CC(=O)N(Cc3ccccc3)[C@@H]2c2ccc(CO)cc2I)cc1 | 1.04 | -1.08 | -0.0785 | -0.244 | -0.189 | 1.39 | 0.727 | -0.463 (inactive) | 1.04 | -0.427
6 | CC/C=C/C(=O)N(C[C@@H]1CCCO1)[C@@H]1CC(C(=O)NCCO)=C[C@H](Oc2c(I)cc(CO)cc2OC)[C@H]1O | -0.329 | 0.51 | -0.22 | 0.629 | 0.347 | 0.06 | 0.366 | -1.24 (inactive) | -0.176 | -0.0994
7 | Cc1ccc(S[C@]2(C(=O)O)CC(=O)N(Cc3ccccc3)[C@@H]2c2ccc(CO)cc2)cc1 | 0.58 | 0.131 | -0.0853 | -1.1 | 0.0203 | -0.33 | 0.736 | -0.579 (inactive) | 0.262 | -0.367
8 | O=C(CS)NCCCCCNC(=O)[C@H]1C[C@H]2C(=O)N[C@@H](Cc3ccccc3)C(=O)N2[C@H]1c1ccc(O)cc1 | 0.593 | 0.395 | -0.0176 | 0.645 | 1.02 | 0.541 | 1.23 | 0.658 (inactive) | 0.446 | -0.0919
9 | CCC1=C2CN(Cc3ccccc3Br)[C@@H]([C@@H](O)Cc3ccccc3)C2C=CCC1 (stereo not given in full) | -0.525 | -0.12 | -0.0858 | 0.528 | 0.814 | 0.421 | 0.817 | -1.83 (inactive) | 0.788 | 0.0881
10 | CN(C)CCCC[C@@H]1NC(=O)[C@@H]2C[C@H](C(=O)O)[C@H](c3ccc(O)cc3)N2C1=O | 0.491 | 0.738 | -0.128 | 0.217 | -0.0401 | 0.237 | 1.28 | 1.7 (inactive) | 0.212 | -0.279
11 | C=CCNC(=O)[C@H]1[C@@H]2C(=O)O[C@@H](c3ccccc3)[C@@H](c3ccccc3)N2[C@@H](c2ccc(O)cc2)[C@]12C(=O)Nc1ccc(C#CCNC(N)=O)cc12 | 0.587 | -0.0883 | -0.128 | -0.608 | -1.11 | 1.07 | 0.858 | -0.477 (inactive) | -0.526 | -0.21
12 | COc1ccc([Si](C)(C)[C@H]2[C@H](CCO)O[C@@]3(C(=O)N(Cc4ccccc4)c4ccc(N5C(=O)c6cccc7cccc5c67)cc43)[C@@H]2C)cc1 | 0.334 | -0.173 | -0.144 | 0.0626 | -0.0844 | 0.48 | 0.836 | -1.3 (inactive) | -0.268 | 3.71
13 | C=CCN1C(=O)[C@]2(O[C@H](CCn3cc(CCO)nn3)[C@@H]([Si](C)(C)c3ccc(OC)cc3)[C@@H]2C)c2cc(NC(=O)c3ccc(OC)cc3)ccc21 | 0.615 | 0.473 | 0.0051 | -0.0488 | 0.48 | 0.439 | 0.974 | -2.48 (inactive) | 0.479 | 0.176
14 | O=C1C[C@@](C(=O)NC2CC2)(c2ccc([N+](=O)[O-])cc2)[C@@H](c2ccc(CO)cc2I)N1CC12CC3CC(CC(C3)C1)C2 | -0.514 | -0.407 | 0.01 | 0.487 | 1.05 | 0.346 | 1.24 | -2.34 (inactive) | 0.303 | -0.184
15 | O=C1O[C@@H](c2ccccc2)[C@@H](c2ccccc2)N2[C@@H](c3ccc(O)cc3)[C@]3(C(=O)Nc4ccc(C#CC5(O)CCCCCC5)cc43)[C@@H](C(=O)Nc3nc4ccccc4s3)[C@H]12 | -0.128 | 0.91 | 0.0759 | 0.814 | 1.49 | 1.16 | 0.994 | -0.253 (inactive) | 1.12 | 1.71
16 | C#CCNC(/C=C/c1ccccc1)CO (stereo not given) | -0.383 | 0.329 | -0.0973 | 0.41 | 0.495 | -0.21 | -0.0021 | -0.156 (inactive) | 0.155 | -0.0237
17 | O=C1C2C=CC(C(O)c3ccccc3)N(n3cnnc3)C2C(=O)N1Cc1ccccc1 (stereo not given) | 0.43 | -0.399 | -0.0598 | 0.118 | 0.729 | 1.33 | 0.544 | -1.43 (inactive) | 0.364 | -0.16
18 | CO[C@H]1COC(=O)CC=C[C@H](C)COC(=O)[C@@H](OCc2ccccc2)C=C[C@@H]1C | -0.938 | 2.14 | -0.317 | -1.11 | -1.49 | 0.311 | 0.958 | 0.236 (inactive) | -0.0875 | -0.12
19 | O=C1O[C@@H](c2ccccc2)[C@@H](c2ccccc2)N2[C@@H](c3ccc(O)cc3)[C@]3(C(=O)Nc4ccccc43)[C@@H](C(=O)N3CCN(c4ncccn4)CC3)[C@H]12 | 0.0022 | 0.637 | 0.142 | 0.0271 | -0.486 | 0.474 | 1.25 | -3.02 (inactive) | 0.0944 | 0.0274
20 | C=C(/C(=C/C[C@@H](OC(=O)c1ccncc1)c1ccc(CO)o1)c1cnc2ccccc2c1)C(C)C | 0.358 | 0.522 | -0.0767 | 1.02 | 1.52 | 1.15 | 1.04 | -0.493 (inactive) | 0.398 | -0.0994
21 | COC(=O)C1=CC(c2ccc(CO)cc2)=CC(c2cccs2)N(Cc2cccc(OC(F)(F)F)c2)C=C1C(=O)OC (stereo not given) | -0.0169 | 1.41 | -0.0375 | 0.862 | 1.17 | 2.03 | 1.17 | -0.497 (inactive) | 0.48 | 0.0866
22 | CCCC[C@@H]1C[C@H]1[C@@H](NC(=O)c1cccs1)c1ccc(Cl)cc1 | 0.521 | -0.6 | -0.141 | -0.543 | -1.45 | -0.273 | -0.669 | 0.902 (inactive) | -0.531 | -0.0003
23 | COCCOC(=O)N1C(=O)[C@@]2(c3cc(C#CCNC(N)=O)ccc31)[C@H](C(=O)N1CCCCCCC1)[C@H]1C(=O)O[C@H](c3ccccc3)[C@H](c3ccccc3)N1[C@@H]2c1ccccc1OCCO | 2.42 | 0.288 | 0.129 | 0.452 | 1.38 | 1.03 | 1.05 | -0.556 (inactive) | 1.29 | 0.851
24 | COc1ccc(-c2ccccc2[C@@H]2N[C@H](C(=O)O)CC[C@H]2C)cc1 | -0.285 | -0.0323 | -0.132 | 0.277 | 0.244 | -0.233 | 0.424 | -0.438 (inactive) | 0.0952 | -0.134
25 | C=CC[C@]1(C(N)=O)N=C(c2ccc(OCCCO)cc2)O[C@H]1c1ccccc1CN=[N+]=[N-] | 1.12 | 1.36 | -0.0881 | -0.333 | 0.0233 | 1.87 | 1.34 | 1.2 (inactive) | 0.326 | -0.0994
26 | CO[C@H]1COC(=O)[C@H](C)NC(=O)CC=C[C@@H](C)[C@H](NS(=O)(=O)c2ccc(C)cc2)COC(=O)[C@@H](OCc2ccccc2)C=C[C@@H]1C | -0.452 | 0.148 | -0.183 | -0.0799 | -0.563 | -0.157 | -0.477 | -0.0584 (inactive) | -0.234 | -0.0237
27 | CCCNC(=O)[C@@H]1c2ccccc2C(=O)N(Cc2cc(F)cc(C(F)(F)F)c2)[C@H]1c1ccc(CO)cc1 | -0.0356 | 0.711 | 0.032 | 0.525 | 1.12 | 1.03 | 1.25 | -1.02 (inactive) | 0.613 | 0.0176
